Laboratory results from PubChem BioAssay AID1159580 (chemical genetic matrix, 2015).
The campaign covered roughly 5,500 compounds. About 2,000 (36%) were called active. About 18% were inconclusive and are not listed. Rule as the data show it: active = normalized growth mostly below about 0.91 (no sharp cut-off); inconclusive = no clear call, values can overlap the other calls; inactive = mostly above about 0.92. Some of the results follow.

Experiment: chemical genetic growth profiling, strain panel (AID 1159580);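 also: tested at 20 µM; growth read once vehicle control cultures reached saturation at 30 °C; 1 = growth at the plate median or of vehicle wells; lower values mean less growth of the strain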
Details: growth OD

Measured: normalized growth

NS(=O)(=O)c1cc(C2(O)NC(=O)c3ccccc32)ccc1Cl (stereo unspecified)
inactive: S. cerevisiae deletion strains, locus YJR075W, strain HOC1, active compounds read low 1.03 | S. cerevisiae deletion strains, locus YKL009W, strain mrt4, active compounds read low 1.01 | S. cerevisiae deletion strains, locus YKL068W, active compounds read low 1.01 | S. cerevisiae deletion strains, locus YKL085W, strain MDH1 (second series), active compounds read low 1.01 | S. cerevisiae deletion strains, locus YKL085W, strain MDH1, active compounds read low 1.01 | S. cerevisiae deletion strains, locus YKL160W, strain elf1, active compounds read low 0.991 | S. cerevisiae deletion strains, locus YKL190W, strain CNB1, active compounds read low 1.01 | S. cerevisiae deletion strains, locus YKR001C, strain vps1, active compounds read low 1.02 | S. cerevisiae deletion strains, locus YKR026C, strain gcn3, active compounds read low 0.978 | S. cerevisiae deletion strains, locus YKR091W, strain srl3, active compounds read low 0.987 | S. cerevisiae deletion strains, locus YLL001W, strain dnm1, active compounds read low 0.972 | S. cerevisiae deletion strains, locus YLL026W, active compounds read low 0.988 | S. cerevisiae deletion strains, locus YLL041C, strain sdh2, active compounds read low 0.981 | S. cerevisiae deletion strains, locus YLR027C, strain aat2, active compounds read low 0.994 | S. cerevisiae deletion strains, locus YLR039C, strain RIC1, active compounds read low 1.01 | S. cerevisiae deletion strains, locus YLR058C, strain SHM2, active compounds read low 1.03 | S. cerevisiae deletion strains, locus YLR102C, strain apc9, active compounds read low 1.01 | S. cerevisiae deletion strains, locus YLR113W, strain HOG1, active compounds read low 0.969 | S. cerevisiae deletion strains, locus YLR221C, strain rsa3, active compounds read low 0.981 | S. cerevisiae deletion strains, locus YLR258W, strain gsy2, active compounds read low 0.999 | S. cerevisiae deletion strains, locus YLR262C, strain YPT6 (second series), active compounds read low 1.01 | S. cerevisiae deletion strains, locus YLR262C, strain YPT6, active compounds read low 1.04 | S. cerevisiae deletion strains, locus YLR268W, strain sec22, active compounds read low 1.03 | S. cerevisiae deletion strains, locus YLR320W, strain mms22, active compounds read low 0.976 | S. cerevisiae deletion strains, locus YLR330W, strain CHS5, active compounds read low 1.02 | S. cerevisiae deletion strains, locus YLR342W, strain FKS1 (second series), active compounds read low 1.01 | S. cerevisiae deletion strains, locus YLR342W, strain FKS1, active compounds read low 0.987 | S. cerevisiae deletion strains, locus YLR357W, strain rsc2, active compounds read low 1 | S. cerevisiae deletion strains, locus YLR370C, strain arc18, active compounds read low 0.986 | S. cerevisiae deletion strains, locus YLR371W, strain rom2, active compounds read low 1.02 | S. cerevisiae deletion strains, locus YLR384C, strain iki3, active compounds read low 0.987 | S. cerevisiae deletion strains, locus YLR418C, strain cdc73, active compounds read low 1.03 | S. cerevisiae deletion strains, locus YML016C, strain PPZ1, active compounds read low 1.01 | S. cerevisiae deletion strains, locus YML032C, strain rad52, active compounds read low 1.02 | S. cerevisiae deletion strains, locus YML120C, strain ndi1, active compounds read low 0.983 | S. cerevisiae deletion strains, locus YML124C, strain tub3, active compounds read low 1.02 | S. cerevisiae deletion strains, locus YMR058W, strain fet3, active compounds read low 1.01 | S. cerevisiae deletion strains, locus YMR078C, strain ctf18, active compounds read low 1.02 | S. cerevisiae deletion strains, locus YMR125W, strain sto1, active compounds read low 1.01 | S. cerevisiae deletion strains, locus YMR129W, active compounds read low 0.985 | S. cerevisiae deletion strains, locus YMR205C, strain PFK2, active compounds read low 0.99 | S. cerevisiae deletion strains, locus YMR223W, strain ubp8, active compounds read low 1.02 | S. cerevisiae deletion strains, locus YMR231W, strain pep5, active compounds read low 0.994 | S. cerevisiae deletion strains, locus YMR263W, strain SAP30, active compounds read low 1.01 | S. cerevisiae deletion strains, locus YMR307W, strain GAS1, active compounds read low 0.984 | S. cerevisiae deletion strains, locus YNL067W, strain RPL9B, active compounds read low 1.02 | S. cerevisiae deletion strains, locus YNL071W, strain lat1, active compounds read low 0.989 | S. cerevisiae deletion strains, locus YNL153C, strain GIM3, active compounds read low 1.02 | S. cerevisiae deletion strains, locus YNL183C, strain NPR1, active compounds read low 0.948 | S. cerevisiae deletion strains, locus YNL209W, strain ssb2, active compounds read low 0.997 | S. cerevisiae deletion strains, locus YNL233W, strain BNI4, active compounds read low 1.02 | S. cerevisiae deletion strains, locus YNL248C, strain rpa49, active compounds read low 1.02 | S. cerevisiae deletion strains, locus YNL250W, strain rad50, active compounds read low 0.992 | S. cerevisiae deletion strains, locus YNL271C, strain bni1, active compounds read low 1.02 | S. cerevisiae deletion strains, locus YNL298W, strain CLA4, active compounds read low 1.03 | S. cerevisiae deletion strains, locus YNL307C, strain MCK1, active compounds read low 1.02 | S. cerevisiae deletion strains, locus YNL322C, strain KRE1 (second series), active compounds read low 0.983 | S. cerevisiae deletion strains, locus YNL322C, strain KRE1, active compounds read low 1 | S. cerevisiae deletion strains, locus YNR049C, strain mso1, active compounds read low 0.997 | S. cerevisiae deletion strains, locus YNR052C, strain pop2, active compounds read low 1.01 | S. cerevisiae deletion strains, locus YOL006C, strain TOP1, active compounds read low 1.1 | S. cerevisiae deletion strains, locus YOL012C, strain htz1 1.12 | S. cerevisiae deletion strains, locus YOL147C, strain pex11, active compounds read low 1.01 | S. cerevisiae deletion strains, locus YOR001W, strain rrp6, active compounds read low 0.987 | S. cerevisiae deletion strains, locus YOR061W, strain CKA2, active compounds read low 1.01 | S. cerevisiae deletion strains, locus YOR069W, strain VPS5, active compounds read low 1.01 | S. cerevisiae deletion strains, locus YOR070C, strain gyp1, active compounds read low 0.991 | S. cerevisiae deletion strains, locus YOR080W, strain dia2, active compounds read low 0.976 | S. cerevisiae deletion strains, locus YOR083W, strain WHI5, active compounds read low 0.98 | S. cerevisiae deletion strains, locus YOR106W, strain vam3, active compounds read low 1.01 | S. cerevisiae deletion strains, locus YOR136W, strain idh2, active compounds read low 1.03 | S. cerevisiae deletion strains, locus YOR144C, strain elg1, active compounds read low 1.02 | S. cerevisiae deletion strains, locus YOR184W, strain ser1, active compounds read low 1.03 | S. cerevisiae deletion strains, locus YOR231W, strain MKK1, active compounds read low 0.976 | S. cerevisiae deletion strains, locus YOR265W, strain rbl2, active compounds read low 0.993 | S. cerevisiae deletion strains, locus YOR270C, strain vph1, active compounds read low 1.01 | S. cerevisiae deletion strains, locus YOR290C, strain snf2, active compounds read low 0.986 | S. cerevisiae deletion strains, locus YOR316C, strain cot1, active compounds read low 1.02 | S. cerevisiae deletion strains, locus YPL051W, strain arl3, active compounds read low 0.981 | S. cerevisiae deletion strains, locus YPL055C, strain LGE1, active compounds read low 1.02 | S. cerevisiae deletion strains, locus YPL078C, strain atp4, active compounds read low 0.984 | S. cerevisiae deletion strains, locus YPL106C, strain sse1, active compounds read low 0.948 | S. cerevisiae deletion strains, locus YPL240C, strain hsp82, active compounds read low 0.99 | S. cerevisiae deletion strains, locus YPL241C, strain CIN2, active compounds read low 1.01 | S. cerevisiae deletion strains, locus YPL256C, strain CLN2, active compounds read low 0.96 | S. cerevisiae deletion strains, locus YPR119W, strain clb2, active compounds read low 1.01 | S. cerevisiae deletion strains, locus YPR141C, strain kar3, active compounds read low 1.03 | S. cerevisiae deletion strains, locus YPR163C, strain tif3, active compounds read low 1.01 | S. cerevisiae deletion strains, locus YPR167C, strain met16, active compounds read low 1.02 | S. cerevisiae deletion strains, strain wtn01, active compounds read low 1.04 | S. cerevisiae strains, strain wild type, active compounds read low 1.01
